Compound activity: PubChem BioAssay, National Center for Advancing Translational Sciences (NCATS)
This is a sample that favours compounds with a hit; in the whole collection about 3.2% have one here.
Nrf2 inh: blocks Nrf2 signaling. A549 ARE-Fluc reporter, luciferase luminescence, 18-24 h. Potency, µM (highest dose often 46 µM), inactives show at the highest dose activity change, negative = inhibition, usual class: inhibitors. 360,000 tested, 2.1% active; also: potency is read from the fitted curve at half-maximal effect; % is scaled to controls: 0 for no effect and ±100 for the full control effect; nearly all actives have a fitted effect of over 60% in size
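In this cell-based qHTS, ARE-driven firefly luciferase in A549 cells reports Nrf2 activity; the luminescent signal after BugLite lysis is the measured value, with a prior CellTiter-Fluor read for cell health.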
IL-2 act: activates IL-2 in a cell-based reporter assay; IL-2 activation reporter assay, cell-based qHTS; stimulated with anti-CD3/CD4/CD28 beads; in transgenic mouse T cells; activation, % (series mostly up to about 46 µM); 360,000 tested, 0.065% active; AID 652025; in the data active = activation above about 50%; inconclusive = mostly about 30% to 49%; also: 0% is about no effect
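Unstimulated transgenic mouse T cells, 750 per well, received compound and, after 60 minutes, anti-CD3/anti-CD4 bead plus anti-CD28 stimulation. EGFP and DsRed were quantified after 18 hours.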
p53 reactivation: restores transcriptional activity of mutant p53. Potency, µM (series often up to 92.2 µM), without a hit: at the top dose activity change, positive = activation, usual class: activators. 320,000 tested, 0.063% active. H1299 p53-A138V BP100-luciferase reporter, luminescence, 24 h. AID 504706; also: potency is read from the fitted curve at half-maximal effect; % of control where 0% means no effect; nearly all actives have a fitted effect of over 45% in size
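p53-null H1299 cells stably carrying temperature-sensitive p53-A138V and a BP100-luciferase reporter were pinned with compounds (4-point, 1:5 series) and held 24 hrs at 37 deg C. Luminescence was read 10 min after detection reagent.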
BRCA1 expr act: BRCA1 expression activation. MCF7-BRCA1-FFLuc reporter, luminescence, 48 h; response scale: scaled: vehicle 0%, 10 µM genistein 100%. 380,000 tested, 1.1% active. Potency, µM (top dose mostly 46.1 µM), for the others: at the highest dose activation, usual class: activators. AID 624202; also: potency is read from the fitted curve at half-maximal effect; nearly all actives have a fitted effect of over 80% in size
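MCF7-BRCA1-FFLuc cells, 2000/well in phenol-red-free MEM, attached 2 h then treated 48 h at 37 C. Luciferase luminescence read 15 min after reagent; normalized to genistein maximum activation (10microM) and DMSO, concentration-response fitted.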
A549 tox: counter-screen for Nrf2 inhibitors: cytotoxicity in A549 cells | A549 ARE-Fluc cells, CellTiter-Fluor viability, 18-24 h | Potency, µM (top dose mostly 46 µM), for the others: top-dose activity change, negative = cytotoxicity, most hits filed as inhibitors | AID 504648 | 390,000 tested, 0.16% active; also: potency is read from the fitted curve at half-maximal effect; % is scaled to controls: 0 for no effect and ±100 for the full control effect
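Cytotoxicity counterscreen: CellTiter-Fluor fluorescence was measured in A549 ARE_Fluc cells after 18-24 h of compound exposure in a concentration series. The subsequent BugLite luminescent read reports ARE-luciferase activity.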
Nrf2 activator: activates Nrf2 signaling; AREc32 ARE-luciferase reporter (MCF7-derived line), luminescence, 24 h; AID 624171; 410,000 tested, 0.31% active; Potency, µM (highest dose often 46.1 µM), without a hit: at the top dose activation, usual class: activators; also: potency is read from the fitted curve at half-maximal effect; % of control where 0% means no effect; nearly all actives have a fitted effect of over 65% in size
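For detection, Steady-Glo was added and plates sat 30 min at RT; before that, AREc32_Fluc cells grown overnight in OPTI-MEM/5% FBS had been treated with 23 nL compound for 24 hr at 37 deg C.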
* hit, by the source's call; ? = inconclusive; . = not tested or not shown. Unless noted, calls follow the shape of the dose curve; as a rule, active = well fitted curve in the direction sought with a large enough effect; inconclusive = small, poorly fitted or top-dose-only effect, or another doubt; inactive = no such curve, though single readings can be large; an effect the other way counts as inactive or inconclusive.

SMILES | Nrf2 inh | IL-2 act | p53 reactivation | BRCA1 expr act | A549 tox | Nrf2 activator
COc1ccc2c(c1)c1nc3ccccc3nc1n2CC(=O)OC(C)C | 4.6µM* | 14 | 0% | 0% | -28% | 0%
COc1ccc2nc(NC(=O)CSc3nnc(-c4ccoc4C)n3C)sc2c1 | 5% | -3 | ? | 5.6µM* | 4% | 0%
CCOc1cc(/C=C/C(=O)c2ccc(O)cc2)ccc1OCC(=O)N(C)C | -13% | 1 | ? | -73% | -14% | ?
Cc1cc(C(=O)COC(=O)c2ccc(O)cc2)c(C)n1CCc1ccc(F)cc1 | 22% | -2 | -1% | 60% | 0% | 4%
CC(=O)N1c2ccc(S(=O)(=O)N3CCC(C(=O)N4CC(C)CC(C)C4)CC3)cc2CC1C (configuration not stated) | 1% | -1 | 3% | -20% | 2% | 0%
Oc1nc(Nc2cccc(Cl)c2)sc1/C=C1\C=Nc2ccccc21 | -24% | -5 | 7% | -80% | ? | 3%
Cc1c(Cl)cccc1NC(=O)CN1C(=O)COc2ccc(S(=O)(=O)N3CCOCC3)cc21 | -5% | . | . | . | -1% | 0%
CN(C(=O)c1ccc(NC(=O)Cc2ccc(NC(=O)C3CCN(C(=O)CCc4ccccc4)CC3)cc2)cc1)C1CCCC1 | ? | 0 | . | -4% | -10% | 0%
COc1ccc(OC)c(C(C)NC(=S)NC2CCCCC2)c1 (configuration not stated) | 18µM* | -1 | 1% | -12% | 0% | 0%
CCC(C)NC(=O)c1cc2cc3ccc(OC)cc3nc2o1 (configuration not stated) | 22% | -3 | ? | 11µM* | -9% | 4%
Cc1onc(-c2ccccc2)c1C(=O)OCC(=O)Nc1ccc(OC(F)(F)F)cc1 | 23µM* | 0 | -9% | -44% | -8% | 1%
CCn1ccc2cc(S(=O)(=O)N3CCC(C(=O)NCCc4ccc(C)cc4)CC3)ccc21 | . | . | . | . | 0% | 0%
COc1cc(Nc2nc(SCc3ccccc3Cl)nc3ccccc23)cc(OC)c1 | . | . | . | . | -12% | 3%
CCn1c(COc2cc(C)cc(C)c2)nnc1SCC(=O)N1CCN(c2ccccc2)CC1 | ? | -1 | -20% | -33% | -10% | 0%
O=C1C(Nc2ccccc2)=CC(c2ccc(O)cc2)N1c1ccccc1 (configuration not stated) | -1% | 0 | 2% | 43% | 1% | 1%
CCN(CC)c1ccc(NC(=O)c2cnn(-c3ccccc3)c2-n2cccc2)c(C)c1 | 2% | . | . | . | 9% | 0%
CCC(C)N(CC(=O)Nc1cccc(C)c1C)C(=O)CCl (configuration not stated) | ? | -5 | -10% | -90% | 3% | 7.9µM*
Cc1cccc(N/N=C2/COC(C)(C)CC2=O)c1 | 6% | -2 | ? | 7.9µM* | -2% | 4%
O=C(c1ccccc1)N1CCN(Cc2ccc3c(c2)OCO3)CC1 | 1% | 0 | -1% | -7% | -4% | -1%
O=[N+]([O-])c1ccc(N/N=C2\CC3CC=CC23)c([N+](=O)[O-])c1 (configuration not stated) | 23µM* | -6 | 3% | -39% | ? | 4%
CCOc1ccc(C(NC(=O)CC)c2c(O)ccc3ccccc23)cc1 (configuration not stated) | -16% | -3 | -65% | -36% | -13% | 0%
CCc1ccccc1N(C)S(=O)(=O)c1ccc2[nH]cc(C(=O)NCCOC)c(=O)c2c1 | . | . | . | . | 19% | 0%
COc1ccc(CS(=O)(=O)/C(Cl)=C(/Cl)C(=O)Nc2ccc(OC)nc2)cc1 | 16µM* | -1 | -15% | -100% | 21µM* | ?
S=C1NC2=C(CCCC2=C2SCCS2)C(c2ccccc2)N1 (configuration not stated) | ? | 2 | 0% | -5% | 1% | 22µM*
CCNC(=O)c1c(NC(=O)COc2ccc(F)cc2)sc2c1CCCC2 | -4% | . | . | . | -2% | 0%
SMILES | Nrf2 inh | IL-2 act | p53 reactivation | BRCA1 expr act | A549 tox | Nrf2 activator
O=C(N/N=C/C=C/c1ccco1)c1ccccc1Cl | 14% | -3 | 26% | -1% | 3% | 11µM*
CCN(CC)C(=O)c1nn(-c2ccc(OC)cc2)c(=O)c2c(N)scc12 | -7% | . | . | . | -5% | .
COc1ccc(Cc2nc(-c3ccc(-n4cccc4)cc3)no2)cc1OC | 16µM* | -1 | -7% | -35% | 2% | 21%
CC1CC1c1ccc(/C=C(\C#N)C(=O)Nc2ccccc2Cl)o1 (configuration not stated) | 28% | 0 | 1% | 55% | -4% | 13µM*
COc1ccccc1NC(=O)C(NC(=O)OC(C)(C)C)C(C)OCc1ccccc1 (configuration not stated) | 23µM* | 1 | 9% | 4% | -5% | 0%
O=C(COc1ccc(Cl)cc1)Nc1ccc(C(=O)NCc2cccnc2)cc1 | 21µM* | -3 | 0% | -49% | -11% | -1%
O=C(CC1SC(N2CCCC2)=NC1=O)Nc1ccc(C(=O)N2CCN(c3cccc(Cl)c3)CC2)cc1 (configuration not stated) | 21µM* | -1 | 1% | -43% | ? | 0%
Cc1ccc(NC(=O)CCCN2C(=O)c3cccc4cccc(c34)C2=O)cc1 | 15µM* | -4 | 7% | -26% | ? | 0%
CC(C)(C)CNc1nc(C#N)nc(Nc2ccccc2)n1 | 18µM* | . | . | . | ? | .
Cc1ccc(-n2nc3c(=O)n(CC(=O)NC(C)CCc4ccccc4)nc(C)c3c2C)cc1 (configuration not stated) | 5.2µM* | -1 | 15% | -19% | -13% | 1%
Cc1ccc(OCC(=O)c2ccc3c(c2)CCCC3)cc1C | 34% | 0 | ? | 4.5µM* | 14% | 2%
CSc1ncc(C(=O)NCc2ccc(C)cc2)c(-c2ccccc2)n1 | ? | . | . | . | 9% | 0%
COc1cccc2ccc(/C=C/c3ccc4c(c3)OCO4)nc12 | ? | . | . | 3.5µM* | 10% | .
COc1ccc(C2Nc3ccccc3C(=O)N2Cc2cccc(-c3ccccc3)c2)cc1COc1ccc(NC(C)=O)cc1 (configuration not stated) | ? | . | . | . | 1% | .
COc1ncccc1C(=O)NC1CCCc2c1cnn2-c1ccc(C)c(C)c1 (configuration not stated) | ? | 1 | -3% | -15% | -9% | 5%
Cc1ccc(Oc2coc3cc(O)ccc3c2=O)cc1 | 9.2µM* | -1 | 18% | 65% | 1% | -1%
COc1ccc(NC(=O)c2ccco2)cc1NC(=O)c1cc(Cl)ccc1OC | -19% | . | . | . | -5% | 3%
CCCCN(C)CCNC(=O)c1c2c(nc3ccccc13)C(=O)N(C1CCCCC1)C2 | 9% | . | . | . | -9% | 0%
CN(C)S(=O)(=O)c1cccc(NC(=O)CSc2nc3ccccc3n2-c2ccccc2)c1 | 18µM* | 0 | 8% | -78% | ? | 2%
CN(N=O)c1ccc(/C=C/c2ccccc2)cc1 | . | . | . | 5.6µM* | . | .
O=C(NCCc1nc(-c2ccc(F)cc2)no1)c1ccc(F)cc1 | ? | 1 | 4% | -12% | 1% | 0%
COc1cccc(-c2nc(S(=O)(=O)c3ccc(C)cc3)c(N3CCCCC3)o2)c1 | ? | . | . | . | 3% | 1%
CC1C(O)=C(c2ccccc2)P(=O)(Cc2ccccc2)C1C (configuration not stated) | . | 0 | . | 24% | . | 0%
CC1CC(C)CN(S(=O)(=O)c2ccc(Oc3ccc([N+](=O)[O-])cc3)cc2)C1 (configuration not stated) | 23µM* | -1 | 0% | -47% | 12% | 0%
